The assay deals with VDR:RXRa (NR concentration 270 nM, RXRa partner concentration 90 nM). Briefly: PBM binding z-score (relative to random genomic background probes); higher = stronger binding; sequences stand for … in GC…GCGATTGACAGCGTAGAATGAAGG
As for the experimental part: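 Protein-binding microarray (Agilent 4x180K custom design, double-stranded 60-nt probes: 5' GC cap, 34-nt variable region, 24-nt constant primer region; full probe sequence given). Purified or IVT nuclear receptor:RXRα heterodimers (3:1 NR:RXRα, mostly 270:90 nM) or homodimers were incubated for 1 h in PBS with 2% milk and no ligand, then detected with Alexa488 antibodies. Fluorescence from o1-orientation probes (~5 replicates averaged) was converted to z-scores against 500 random hg19 background probes. Variable regions are seed direct-repeat (DR0–DR5) sites, all their single-nucleotide variants and half-site ablations.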
As to CCGACTGGGGCAGAAAGGCTACCATACCATCCGG, the PBM binding z-score is -0.639.
To TGTCAAAGTTCAAAGGTAAGGTAAGTATCCACAC belongs 4.95; to GGAACGAGAGCAAGTTGATAGCAGAGTTTGATGG, -0.392.
In turn, GGAACGAGGGCATGTTGATAGCAGAGTTTGATGG displayed a PBM binding z-score of 0.929.
The figure for GGAACGAGGGCAAGTTGATAGCCGAGTTTGATGG is 1.04.
The figure for ACAGACAGGTGATGAAGGTAACTCCGGCTATCAT is 0.125; for CGCACTAGGTCAAGGACAGTGAATCTCCGCACGC it is 1.28.
In the case of GATACAGGGGCAGCTAGAGGCCAGAGTATGGAAA, the PBM binding z-score was -0.219.
Regarding CGAACTAGGTCATCCAGGATAGTGAATACATTGA, the PBM binding z-score stood at 3.02.
To TCGAGTAGGTTACCAATGGGGCATTAAGCTTTCT belongs 0.0667.
To TCATATAGGTAATACACGTGAAAGTCGGCATCTA belongs 1.01; to CAAACTAGGTCAGAGGTCAAAGTCGAGCCAACCA, 6.04; to GGAACGAGGGCATTCGTGTTGATAGCATGGCGAT, 1.6.
To TCATATAGGTAACCAGGTGAAAGTCCGTAAGTTA belongs 1.06; to TGTCAAAGTTCAAGGGTAACGTAAGTATCCACAC, 4.26.
Regarding CCTACTGGGCCATCAGGGCATTGATATCAACGTT, the PBM binding z-score was -0.589.
As for CAGCCTAGGTCATGGCCAGTATAGGAGGAACGTT, the PBM binding z-score came to 1.84.
In the case of CCTAGCAGGACAGGGTCACTCAAGCATTTCGCTT, the PBM binding z-score was found to be 2.9.
To GCGACTGGGGCATCAGCAGGTTACCAGAACTTAA belongs -0.205; to GGAACGAGGGCAAAGTTGAGAGCATCTGTCGACG, 1.55.
The figure for CAAACTAGGTCACGCAAGGTCAAAGTCGAATGAC is 6.9.
GCTATTGGTTGAAAGGGCAACCGAATGATTCTCG gave a PBM binding z-score of 0.563.
Regarding CAAACTAGGTCACAGAAGTCAAAGTCCGTGCGTA, the PBM binding z-score turned out to be 3.91.
TTACCAATGTGAAAGGTCGTTGATGCACGCCTTG had a PBM binding z-score of 2.08.
For the sequence TGTCAAAGTTCAAAGGTAACGGAAGTATCCACAC, the PBM binding z-score came to 5.14.
With GGAATGAGGGCATTCGAGTTGATAGCATGGCGAT, the PBM binding z-score came out at 3.45.
As to TCTCGGAGGACACGAAAGGCCAGAGCTCGACATC, the PBM binding z-score is -0.308.
Take TCATATAGGTCAAGGTGAAAGTCGAACGATATGA: the PBM binding z-score was 2.94.
The figure for CCTACTGGGCCATTCAGAGGTCATTTATCATATG is 3.73; for TCATAAAGGTAAAGGTGAAAGTCGAACGATATGA it is 0.948; for CCTGCTAGGTCAATGGTAAGCTAAAGCAGCTCGC it is 0.595.
The figure for CCTAGTTGGTCAAGGGCACACACGCTATAGGTAC is 0.813.
The figure for TCGATTAGGTTAGTCGGGGCATTCAGCCAACATA is 2.14; for TATAGTTGGTCACGGAGGTCACACACGACGGGTA it is 5.81; for CCTGCTAGGTCATGGTTAGCTAATCTACAGTATG it is 1.39.
In the case of GCGACTGGGGCAAAGCAGGTTTCCATAAGGTTGG, the PBM binding z-score was -0.475.
As for GATGCTAGGTCAGGTTGGTCAGCTAACGGGTACG, the PBM binding z-score was found to be 0.88.
The sequence ACTAGCAGGCCAAGGGTCACTCACGATTAGTCCG returned a PBM binding z-score of 2.69.
GCATTTAGGTAATACAAGGTGAAAGTCCGATTGT returned a PBM binding z-score of 0.176.
Turning to TCATATATGTAAACAGGTGAAAGTCCGTAAGTTA, the PBM binding z-score was 1.31.

Values taken from the supplement of paper PMC6555819.
